# According to PubChem BioAssay (NCATS):
# Inconclusive results are not listed. A call without a number means that no potency is given here. Active and inactive are the calls of the source. Calls follow the shape of the dose curve; as a rule, active = well fitted curve in the direction sought with a large enough effect; inconclusive = small, poorly fitted or top-dose-only effect, or another doubt; inactive = no such curve, though single readings can be large; an effect the other way counts as inactive or inconclusive. Peptide text beside a SMILES is read from it.
# Assays:
# [1] = qHTS assay to identify small molecule inhibitors of chordoma cells - UCH-1 (AID 1259355); also: nearly all actives have a fitted effect of over 55% in size; also: potency is read from the fitted curve at half-maximal effect
# How it was run: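 A 48hr growth-inhibition format: each drug tested at 15 concentrations together with added auranofin, camptothecin, doxorubicin, rubitecan and topotecan, with cell viability quantified as CellTiter-Glo luminescence.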
# [2] = qHTS assay to identify small molecule inhibitors of chordoma cells - UCH-2 (AID 1259356); also: potency is read from the fitted curve at half-maximal effect
# [3] = qHTS profiling for inhibitors of Plasmodium falciparum (HB3) proliferation (AID 743324); settings: Plasmodium falciparum HB3 blood-stage proliferation; at 28.7 µM (top of the series) unless noted
# How it was run: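 SYBR Green fluorescence (485 ex/535 em) of lysed cultures, incubated overnight at room temperature in the dark, quantifies parasite DNA. Infected erythrocytes at 0.3% parasitemia and 2.5% hematocrit were exposed 72 h; values normalized to DMSO and 0.29 uM artemisinin controls.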
# [4] = P-glycoprotein substrates identified in KB-3-1 adenocarcinoma cell line, qHTS therapeutic library screen (AID 1346986); also: nearly all actives have a fitted effect of over 60% in size
# How it was run: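 72 h cell-killing screen, 500 cells/well, CellTiter-Glo luminescence. Paired lines KB-3-1/KB-8-5-11; P-gp dependence checked by tariquidar co-treatment and HEK-293 MDR-19 versus empty-vector cells.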
smiles,measurement,setting,value
Cc1c(C)c2c(c(C)c1O)CC[C@@](C)(CCC[C@@H](C)CCC[C@@H](C)CCCC(C)C)O2,Potency,[1],inactive
O=C(O)CN(CCN(CC(=O)O)CC(=O)O)CC(=O)O,Potency,[1],inactive
same,Potency,[2],inactive
Cc1cc(C(=O)NNCc2ccccc2)no1,Potency,[1],inactive
same,Potency,[2],inactive
Nc1ccn([C@H]2CS[C@@H](CO)O2)c(=O)n1,Potency,[1],inactive
same,Potency,[2],inactive
NC1C2CN(c3nc4c(cc3F)c(=O)c(C(=O)O)cn4-c3ccc(F)cc3F)CC12 (stereo not given),Potency,[1],inactive
CCCCC(=O)OCC(=O)[C@]1(O)Cc2c(O)c3c(c(O)c2[C@@H](O[C@H]2C[C@H](NC(=O)C(F)(F)F)[C@H](O)[C@H](C)O2)C1)C(=O)c1c(OC)cccc1C3=O,Potency,[1],6.31 µM (active)
COC(=O)C1=C(C#N)NC(C)=C(C(=O)OC(C)C)C1c1cccc([N+](=O)[O-])c1 (stereo not given),Potency,[1],inactive
same,Potency,[2],inactive
CCCCCCC(O)C/C=C/CCCCCCCC(=O)O (stereo not given),Potency,[1],inactive
CO[C@H]1C=CO[C@@]2(C)Oc3c(C)c(O)c4c(O)c(c(/C=N/N5CCN(C6CCCC6)CC5)c(O)c4c3C2=O)NC(=O)/C(C)=C\C=C[C@H](C)[C@H](O)[C@@H](C)[C@@H](O)[C@@H](C)[C@H](OC(C)=O)[C@@H]1C,Potency,[1],inactive
same,Potency,[2],inactive
CCC(=O)O[C@]1(C(=O)CCl)[C@@H](C)C[C@H]2[C@@H]3C[C@H](F)C4=CC(=O)C=C[C@]4(C)[C@@]3(F)[C@@H](O)C[C@@]21C,Potency,[1],inactive
COc1cc(-c2ccc(-[n+]3nc(-c4ccccc4)nn3-c3ccc([N+](=O)[O-])cc3)c(OC)c2)ccc1-[n+]1nc(-c2ccccc2)nn1-c1ccc([N+](=O)[O-])cc1,Potency,[1],31.6 µM (active)
same,Potency,[2],9.2 µM (active)
CCC1OC(=O)C[C@@H](O)[C@H](C)[C@@H](O[C@@H]2O[C@H](C)C[C@H](N(C)C)[C@H]2O)[C@@H](CC=O)C[C@@H](C)C(=O)/C=C/[C@]2(C)OC2C1C (stereo not given in full),Potency,[1],inactive
same,Potency,[2],inactive
CC(=O)N[C@@H](CC(=O)O)C(=O)N[C@@H](CCC(=O)O)C(=O)O (Ac-Asp-Glu-OH),Potency,[1],inactive
CCOc1ccc(N=Nc2ccc(N)cc2N)cc1,Potency,[1],inactive
same,Potency,[2],inactive
CC[N+](CC)(CC)CCC(O)(c1ccccc1)C1CCCCC1 (stereo not given),Potency,[1],inactive
same,Potency,[2],inactive
COC(=O)CCC(=O)CN,Potency,[1],inactive
same,Potency,[2],inactive
COC(F)(F)C(Cl)Cl,Potency,[1],inactive
same,Potency,[2],inactive
O=C(Nc1ccc(Br)cc1)c1cc(Br)c(Br)s1,Potency,[1],inactive
same,Potency,[2],inactive
O=C(COc1ccc(Cl)cc1)OCCNC12CC3CC(CC(C3)C1)C2,Potency,[1],inactive
same,Potency,[2],inactive
Cc1cc(CC(C)CC(C)(C)C)n(O)c(=O)c1 (stereo not given) (tested in a mixture with another compound),Potency,[1],inactive
CCCC(=O)Nc1ncnc2c1ncn2C1OC2COP(=O)(O)OC2C1OC(=O)CCC (stereo not given),Potency,[1],inactive
CC1(C)S[C@@H]2[C@H](NC(=O)C(C(=O)O)c3ccsc3)C(=O)N2[C@H]1C(=O)O (stereo not given in full),Potency,[1],inactive
same,Potency,[2],inactive
Oc1cc(O)c2c(c1)OC(c1ccc(O)c(O)c1)C(O)C2 (stereo not given),Potency,[1],inactive
CCOC(C)=O,Potency,[1],inactive
same,Potency,[2],inactive
CN1C(=O)CN2CCc3ccccc3C2c2cc(Cl)ccc21 (stereo not given),Potency,[1],inactive
same,Potency,[2],inactive
CO[C@@H]1[C@@H](O[C@@H]2O[C@H](C)[C@@H](O[C@H]3C[C@@](C)(O)[C@@H](O)[C@H](C)O3)[C@H](N(C)C)[C@H]2O)[C@@H](CC=O)C[C@@H](C)[C@@H](O[C@@H]2CC[C@H](N(C)C)[C@@H](C)O2)/C=C/C=C/C[C@@H](C)OC(=O)C[C@H]1O,Potency,[1],inactive
same,Potency,[2],inactive
CCOC(=O)C1=CC2(CC)CCCN3CCc4c(n1c1ccccc41)C32 (stereo not given),Potency,[1],inactive
CCCCCC(CC)COC(=O)CC(C(=O)OCC(CC)CCCC)S(=O)(=O)O (stereo not given),Potency,[1],inactive
CC[N+](C)(C)Cc1ccccc1Br,Potency,[1],inactive
same,Potency,[2],inactive
CCCCCCOc1ccc(C(=N)N(CCCC)CCCC)c2ccccc12,Potency,[1],inactive
C[C@@H]1CCC2[C@@H](C)[C@@H](O)O[C@@H]3O[C@@]4(C)CC[C@@H]1[C@@]23OO4 (stereo not given in full),"remaining proliferation (% of control), lower = more inhibition",[3],-0.144%
C/C1=C2N=C(/C=C3N=C(/C(C)=C4\[N-][C@@](C)([C@@H]5N=C1[C@](C)(CCC(=O)NCC(C)OP(=O)(O)O[C@H]1[C@@H](O)[C@@H](n6cnc7cc(C)c(C)cc76)O[C@@H]1CO)[C@H]5CC(N)=O)[C@@](C)(CC(N)=O)[C@@H]4CCC(N)=O)[C@@](C)(CC(N)=O)[C@@H]\3CCC(N)=O)C(C)(C)[C@@H]/2CCC(N)=O.CC(=O)O.[Co] (stereo not given in full),Potency,[4],inactive
